Compounds without any hit were thinned out: in the full panel of roughly 83,000, 20% have a hit.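 Results are percent growth after 48 hours of single-concentration exposure. 100 means growth as in untreated cells, lower positive values show inhibition; negative values down to -100 show cell death.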 A number with no mark means an inactive call. Activity calls are given as the source filed them. Rule for the calls: active = growth percent below 10; inactive = the rest.
Columns and labels:
Test in all cases: NCI-60 one-dose screen, 48 h (100 = growth as untreated, 0 = no growth, -100 = all killed)
Conditions in all cases: 10 µM unless noted
NCI-H23 lung = test system: NCI-H23 lung
NCI-H226 lung = test system: NCI-H226 lung
NCI-H322M lung = test system: NCI-H322M lung
HOP-62 NSCLC = test system: HOP-62 NSCLC
NCI-H460 lung = test system: NCI-H460 lung
HOP-92 NSCLC = test system: HOP-92 NSCLC
NCI-H522 lung = test system: NCI-H522 lung
A549/ATCC NSCLC = test system: A549/ATCC NSCLC
COLO 205 colon = test system: COLO 205 colon
786-0 renal = test system: 786-0 renal

SMILES | growth (NCI-H23 lung) [%] | growth (NCI-H226 lung) | growth (NCI-H322M lung) [%] | growth (HOP-62 NSCLC) | growth (NCI-H460 lung) | growth (HOP-92 NSCLC) [%] | growth (NCI-H522 lung) | growth (A549/ATCC NSCLC) [%] | growth (COLO 205 colon) | growth (786-0 renal)
Cc1ccc2[nH]c(=O)c3c(c2c1)Oc1ncn2nc(-c4ccco4)nc2c1C3c1ccc(Cl)cc1 (centres undefined) | 93.3 | 92.4% | 96.1 | 92.1% | 99.9% | 78.5 | 89.5% | 96.7 | 109% | 
CC(C)(C)n1cc(-c2ccnc(NCCCNS(=O)(=O)c3ccc(Br)cc3)c2)c(-c2cccc(O)c2)n1 | 47.1 | 40.4% | 30.9 | 46.8% | -21.2% (active) | 48.4 | 13.5% | 24.1 | -62.6% (active) | -2.1% (active)
C=CCn1cc(-c2nc3ccccc3s2)c2cc(-c3ccc4c5c(cccc35)C(=O)N(CCN3CCNCC3)C4=O)ccc21 | 86.3 | 63.9% | 97.5 | 82.7% | 89% | 72.1 | 92.4% | 85 | 107% | 
CCCCOc1ccc(/C=C2/SC(N3CCCC3)=NC2=O)cc1 | 98.8 | 85.5% | 98.8 | 99.3% | 99% | 86.8 | 82.4% | 94.7 | 104% | 
CCN(CC)CCOC(=O)C(c1ccccc1)(c1ccccc1)C(C)C | 90.2 | 92.9% | 82.3 | 83.2% | 92% | 77.7 | 86.6% | 80 | 66.3% | 
CCN1CCN(CC(=O)N2c3cccc4cccc(c34)N(C(=O)CN3CCN(CC)CC3)C2c2cn(-c3ccccc3)nc2-c2cccc([N+](=O)[O-])c2)CC1 | 13.7 | -28.3% (active) | 25.3 | 0.226% (active) | -37.9% (active) | 61.4 | -64.7% (active) | 12.9 | -66.9% (active) | 
Cc1nc2c3c(ncn2n1)Oc1c(c(=O)[nH]c2ccccc12)C3c1ccc(Cl)cc1 (centres undefined) | 103 | 98% | 100 | 87.3% | 101% | 74.2 | 87.6% | 97.4 | 107% | 
COc1ccc(-c2ccc(-c3ccc(C(=N)N)cn3)s2)cc1OC | 94 | 96.3% | 97.7 | 91.4% | 99.5% | 69.3 | 100% | 100 | 103% | 100%
CC(C)(C)n1cc(-c2ccnc(NCCCNS(=O)(=O)c3ccc(F)cc3)c2)c(-c2cccc(O)c2)n1 | 57.9 | 51.2% | 60.5 | 74% | 18.3% | 60.3 | 39.1% | 40 | 13% | 22.6%
O=C1CCCCC1(c1ccccc1)c1ccccc1 | 98.8 | 99.8% | 111 | 103% | 103% | 89.3 | 99% | 110 | 109% | 109%
CC(C)C1=CC2=C(C=O)C[C@@H]3[C@](C)(CCC[C@@]3(C)C(=O)OCC#CCN3CCCC3)[C@H]2CC1 | 62.2 | 75.7% | 96.2 | 84.9% | 76.8% | 45.9 | 59.9% | 67.4 | 86.5% | 75.2%
